# Hits are enriched below; roughly 3.4% of the tested compounds scored in any of these assays.
# TEAD-YAP block: TEAD-YAP interaction inhibition, primary screen, TEAD-YAP interaction inhibitor project, luminescence, HEK-TIYL cells; inhibition, % at 9.12 µM; AID 1259422, 2018; TEAD-Gal4/YAP UAS-luciferase luminescence; 640,000 compounds, 1.4% hits; in the data active means inhibition above about 32%;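 further: 0% = median of test compound wells and 100% = reference inhibitor wells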
# GPR151 ag: activators of human GPR151, primary screen, cell-based, PathHunter beta-arrestin, luminescence; PathHunter beta-arrestin GPR151 cells; activation, % at 11.2 µM; 650,000 compounds, 1% hits; AID 1508602, 2020; in the data active means activation above about 4.9%;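 further: 0% = median of compound wells and 100% = cells with positive control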
# Target sequence (Q8TDV0 whole entry, looked up): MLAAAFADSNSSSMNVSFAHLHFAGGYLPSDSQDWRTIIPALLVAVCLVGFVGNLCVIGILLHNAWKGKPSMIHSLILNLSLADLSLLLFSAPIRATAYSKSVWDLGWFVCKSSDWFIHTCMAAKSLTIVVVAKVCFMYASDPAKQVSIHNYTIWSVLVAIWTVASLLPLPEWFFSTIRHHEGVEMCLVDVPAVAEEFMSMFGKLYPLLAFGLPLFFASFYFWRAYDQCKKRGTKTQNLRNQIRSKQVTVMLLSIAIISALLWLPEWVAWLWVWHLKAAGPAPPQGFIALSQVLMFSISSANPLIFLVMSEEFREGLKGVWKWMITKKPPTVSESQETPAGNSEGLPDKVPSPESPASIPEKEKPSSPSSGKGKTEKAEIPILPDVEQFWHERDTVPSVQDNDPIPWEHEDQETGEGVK
# MITF primary: MITF inhibitors, primary screen, biochemical, AlphaScreen, human; AlphaScreen MITF homodimerization, bead proximity signal; Microphthalmia-associated transcription factor (Homo sapiens), O75030; inhibition, % at 2.6 µM; 650,000 compounds, 0.91% hits; in the data active means inhibition above about 50%;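 further: 0% = vehicle wells with protein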
# FBW7 act: FBW7 E3 ligase activators, primary screen, biochemical, AlphaScreen, human; F-box/WD repeat-containing protein 7 (Homo sapiens), Q969H0; normalized activity (activation), % at 26.1 µM; AlphaScreen FBW7–phospho-cyclin E peptide binding, activator screen; AID 1259310, 2017; 650,000 compounds, 0.13% hits; in the data active means normalized activity above about 1.9%;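 further: purified mutant Fbw7 with reduced substrate affinity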
# GPR151 conf act: GPR151 activators, triplicate retest, confirmation, cell-based, PathHunter beta-arrestin, luminescence; shares compounds with GPR151 ag; GPR151 PathHunter beta-arrestin cells, 90 min; % of EA-reagent control over plate median; activation, % at 11.2 µM; 6,700 tested, under 10 active;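 active means mean percent activation across replicates above the confirmation screen cutoff of 4.91%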
# GPR119 ag: GPR119 activators in beta-arrestin cells, counter-screen for GPR151 activator project, cell-based, PathHunter beta-arrestin, luminescence, triplicate; shares compounds with GPR151 ag; 6,700 compounds, 0.3% hits; 90 min; 0 = compound-well median, 100 = enzyme-acceptor control; activation, % at 11.2 µM;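 active means mean percent activation in the counterscreen above 29.09%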;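 further: counterscreen on off-target GPR119 to flag nonselective hits from the GPR151 activator screen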
# * = called active by the depositor; / = not tested or not shown.
SMILES,TEAD-YAP block,GPR151 ag,MITF primary,FBW7 act,GPR151 conf act,GPR119 ag
CCN(CC)c1ccc(C(=O)Nc2nc3c(s2)C(=O)CC(C)(C)C3)cc1,1,5.2*,1,0,0,3
O=C(NCCCO)c1cccc([N+](=O)[O-])c1,-1,5.1*,1,0,0,6
COc1ccc([N+](=O)[O-])cc1S(=O)(=O)Nc1ccc(N(C)C)cc1,-3,0,-2,0,/,/
Cc1cccc(CNC(=O)C2CC23CCN(Cc2ccc(Oc4ncccn4)cc2)CC3)n1 (centres undefined),1,1,15,0,/,/
COc1cc(/C=N/NC(=O)c2ccc(N(C)S(=O)(=O)c3ccccc3)cc2)ccc1O,-9,9.3*,5,0,1,-3
Cc1ccccc1N(CC(=O)NC(C)(C)C)C(=O)CCC(=O)Nc1nccs1,0,5.7*,8,0,-1,-12
COCC1CCCCN1C(=O)CC1(c2ccccc2)CC(=O)N(CCc2ccccn2)C1=O (centres undefined),-2,5.4*,17,1,0,8
CCOC(=O)CSc1nnc2c(n1)[nH]c1ccc(OC)cc12,3,0,1,0,/,/
CCOc1ccccc1CN1CCN(Cc2cccc(F)c2)CC1CCO (centres undefined),-9,5.4*,-11,0,-1,-13
COc1ccc(CN2CCNC(=O)C2CC(=O)N(C)CCc2cn[nH]c2)cc1OC (centres undefined),-3,0,-9,0,/,/
COc1ccc(CNC2CCC(O)CC2)cc1 (centres undefined),-3,0,34,0,/,/
CC(Cc1ccccc1)N=C1SCC(=O)N1Cc1ccccc1 (centres undefined),-1,7.6*,-19,0,0,1
COc1cc(NC(=O)c2ccnc(-c3ccccc3)c2)cc(OC)c1OC,-9,2,-8,0,/,/
CC(=O)N(c1cccc2ccccc12)C1C=CS(=O)(=O)C1 (centres undefined),-2,4.9*,-10,0,0,-7
O=C(NCCc1ccc(O)cc1)c1csc(Nc2ccc(-n3ccnc3)cc2)n1,31,-2,25,0,/,/
COCCNS(=O)(=O)c1ccc(Cl)c(C(F)(F)F)c1,5,8.8*,3,0,1,7
CNC(=O)c1cc(Cl)c(OC)c(OC)c1,6,0,6,0,/,/
NS(=O)(=O)c1ccc(CNC(=O)Nc2ccc(Br)cc2Cl)cc1,-9,8.7*,12,0,-1,-14
O=C(NCCC1=CCCCC1)c1ccc(N2CCCCC2)c([N+](=O)[O-])c1,-10,0,2,0,/,/
CCOC(=O)C1=C(C)N=c2s/c(=C\c3ccc(Br)o3)c(=O)n2C1c1cccs1 (centres undefined),6,4.9*,2,0,-1,0
COc1cc(/C(C)=N/NC(=O)c2cc(-c3ccc(C)s3)[nH]n2)ccc1O,4,2,-1,0,/,/
CNC(=O)COC(=O)c1ccc(N2CCCC2=O)cc1,-9,0,14,0,/,/
CCC(=O)N1CCc2cc(-c3nc(N)sc3C)ccc21,10,-2,14,0,/,/
CCOc1ccc(CN(C(=O)c2cccs2)C2CCS(=O)(=O)C2)cc1 (centres undefined),-9,6.8*,5,0,0,9
COc1cc(Nc2cc(N3CCC(N4CCOCC4)CC3)nc(N)n2)cc(OC)c1OC,-7,1,-1,0,/,/
CCCC(=O)N(c1ccc2oc(C)c(C(=O)OC)c2c1)S(=O)(=O)c1ccc2ccccc2c1,-37,5.2*,7,0,-1,-8
CCCCC(C(=O)OC)N1C(=O)c2cc(Cl)c(Cl)cc2C1=O (centres undefined),-1,7.6*,-2,0,0,5
COc1cc(Nc2cc(C)nc(Nc3ccnn3C)n2)cc(OC)c1OC,1,1,18,0,/,/
O=C(O)c1ccc(N2C(=O)/C(=C\c3ccco3)SC2=S)cc1O,-8,0,38,0,/,/
Clc1ccc(-c2nnc(CSc3ncnc4sccc34)o2)cc1,-7,0,-9,0,/,/

# Source: PubChem
